Shown are actives, neighbours in structure and some others; about 17% of the full set was active somewhere.
TDP1 cell noCPT: qHTS for Inhibitors of human tyrosyl-DNA phosphodiesterase 1 (TDP1): qHTS in cells in absence of CPT; DT40 Tdp1-/- hTDP1 cells, no CPT, ATP luminescence, 48 h; hit rate 15% among 420,000; Potency, µM (top dose mostly 46.2 µM), actives largely listed as inhibitors; note: nearly all actives have a fitted effect of over 55% in size
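Luminescent ATP content (CellTiter-Glo) served as the growth readout. Knockout chicken DT40 cells expressing human TDP1 were exposed to compounds without camptothecin for a minimum 48 hr at 37 °C.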
ATXN2 expr inh: Primary qHTS for Inhibitors of ATXN expression; hit rate 0.72% among 360,000; AID 1745845, 2022; Potency, µM (doses to about 57 µM), usual class: inhibitors; HEK-293 ATXN2-luciferase reporter, luminescence, 24 h; note: nearly all actives have a fitted effect of over 55% in size
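ATXN2-luciferase reporter cells (luciferase flanked by upstream and downstream ATXN2 gene portions) were treated 24 h at 37 °C with compounds at up to 57 uM. SteadyGlo luminescence gave expression; GF-AFC fluorescence gave viability.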
HepG2 tox: qHTS for Inhibitors of TGF-b: Cytotox Counterscreen; AID 588856, 2011; HepG2 CAGA-GFP viability, ATP luminescence, 18 h; Potency, µM (top dose mostly 46.1 µM), actives largely listed as cytotoxic; hit rate 0.76% among 410,000
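HepG2 CAGA-GFP cells (1000/well, DMEM with 1% FBS) received compound, then TGF-beta at 500 pg/mL final, and were incubated 18 hours at 37 degrees C. Viability was read by CellTiter-Glo luminescence. Media-only wells were set as complete cell-killing and DMSO as no toxicity.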
ATXN viability: Viability Counterscreen for Primary qHTS for Inhibitors of ATXN expression | hit rate 0.49% among 400,000 | Potency, µM (series often up to 56.7 µM), usual class: cytotoxic | S2 cells (HEK-293 line with an ATXN2-luciferase reporter) viability, CellTiter-Fluor protease fluorescence, 24 h; note: nearly all actives have a fitted effect of over 40% in size
TDP1 cell CPT: qHTS for Inhibitors of human tyrosyl-DNA phosphodiesterase 1 (TDP1): qHTS in cells in presence of CPT; chicken DT40 Tdp1-/-;hTDP1 cells + 20 nM CPT, ATP luminescence, 48 h; Potency, µM (titrated, usually from 46.2 µM), hits mostly inhibitors; hit rate 12% among 420,000; AID 686979, 2013; note: nearly all actives have a fitted effect of over 55% in size
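Chicken DT40 Tdp1-/- cells complemented with human TDP1, 400 cells/well, exposed to compounds plus 20 nM camptothecin for at least 48 h at 37 C; viability read as ATP content by CellTiter-Glo luminescence.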
TGFb inhibitor: qHTS for Inhibitors of TGF-b. Potency, µM (top dose mostly 46.1 µM), usual class: inhibitors. hit rate 1.2% among 410,000. HepG2 CAGA-GFP TGF-b/SMAD3 reporter, GFP fluorescence, 18 h; TGF-beta stimulated, 500 pg/mL final; note: nearly all actives have a fitted effect of over 65% in size
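Using HEPG2 CAGA-GFP reporter cells at 1000 cells/well, we pinned test compounds, stimulated with recombinant TGF-beta (500 pg/mL final) and measured total well GFP after 18 h.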
Hits are given with their value; . = inactive; ? = inconclusive; / = no result shown. Calls come from the whole dose curve; as a rule, active = well fitted curve in the direction sought with a large enough effect; inconclusive = small, poorly fitted or top-dose-only effect, or another doubt; inactive = no such curve, though single readings can be large; an effect the other way counts as inactive or inconclusive.

SMILES	TDP1 cell noCPT	ATXN2 expr inh	HepG2 tox	ATXN viability	TDP1 cell CPT	TGFb inhibitor
Cc1cc(N2CCCC2)nc(SCC(=O)c2ccccc2)n1	23µM	.	.	?	?	.
COc1ccc(OC)c(S(=O)(=O)N2CCc3ccccc32)c1	.	.	.	.	.	.
O=C(CCBr)Nc1cccc2cccnc12	/	/	.	/	/	.
O=C1c2cccc3cccc(c23)C(=O)N1Cc1ccccn1	.	/	.	.	.	.
CCC1C(=O)Nc2nc(-c3ccccc3)c(-c3ccccc3)n2N=C1C (stereo unspecified)	23.1µM	.	.	.	20.6µM	.
COc1ccc(-c2sc3ccccc3c2-c2ccc(O)cc2)cc1	?	?	.	?	.	?
COc1ccccc1C(=O)N1c2ccccc2Sc2ccccc21	5.8µM	.	.	.	5.8µM	?
Cn1cc(CN2CCC(CO)(CCCc3ccccc3)CC2)c(-c2ccccc2)n1	?	/	.	?	16.4µM	.
O=C(CSc1nc2ccccc2c2nc(-c3ccccc3)nn12)Nc1ccc(F)cc1	14.6µM	/	.	/	?	.
COC(=O)c1c(O)c2ccccc2[nH]c1=O	.	.	.	.	.	.
Cc1ccc(C(=O)N2CCN(Cc3ccc4c(c3)OCO4)CC2)o1	.	.	.	.	.	.
O=S(=O)(CCN1C=CC(C(F)(F)F)=NCC1)c1ccc(Cl)cc1Cl	.	.	.	/	.	.
NC(=S)N/N=C/c1ccc(-c2cc(Cl)cc(Cl)c2)o1	2.1µM	.	.	?	5.8µM	?
COC(=O)c1ccccc1O	.	/	/	/	.	/
COc1cccc(-c2cc(NC(C)=O)c3ncc(-c4ccc(OC)c(OC)c4)n3c2)c1	21µM	.	.	.	?	.
Cc1cccn2c(=O)c3cc(C(=O)NCCN4CCOCC4)c(=N)n(CCc4ccccc4)c3nc12	23µM	.	.	.	?	.
Cc1ccc(-c2noc(-c3nnn(CC(=O)Nc4ccc(C)c(Cl)c4)c3N)n2)cc1	.	/	.	/	.	/
CC(=O)c1c(C)[nH]c(C(=O)NCCN2CCC(C)CC2)c1C	.	.	.	.	.	.
CC(C)(C)c1ccc(/C=N/NC(=S)NCc2ccccc2)cc1	?	.	.	.	?	.
COc1ccc(-c2nc(CSCC(=O)N3CCN(C)CC3)c(C)o2)cc1OC	.	.	.	.	.	.
CCOC(=O)c1ccc(N2C(=O)c3cccc4c(C(=O)O)ccc(c34)C2=O)cc1	.	.	.	.	.	.
CCN(CC(=O)NCc1cccs1)C(=O)CCCOc1ccc(C(C)(C)C)cc1	?	.	.	?	?	?
Cc1c(NC(=O)c2ccccc2)cccc1[N+](=O)[O-]	.	.	.	.	.	.
Cc1ccc(CNC(=O)CSCc2ccccc2C)cc1	.	/	.	/	?	.
CCOc1ccc(C(=O)Nc2ccc3nc(Nc4cccc(C(F)(F)F)c4)cc(C)c3c2)cc1OCC	5.2µM	.	.	.	18µM	.
SMILES	TDP1 cell noCPT	ATXN2 expr inh	HepG2 tox	ATXN viability	TDP1 cell CPT	TGFb inhibitor
Cc1csc(NC(=O)C2(C)CCN2C(=O)C(C)C)c1C#N (stereo unspecified)	8.2µM	.	.	.	8.2µM	.
NC1=NC(=O)/C(=C/c2ccc(Br)cc2)S1	.	/	.	/	.	.
Cc1nn(C)c(C)c1CN(C)S(=O)(=O)c1ccc2ccccc2c1	1.3µM	.	.	.	2.2µM	.
S=C(NCc1ccccc1)NNc1ccccc1	5.8µM	.	.	.	4.6µM	?
Cc1ccc(CN(Cc2ccco2)C(=O)c2ccccc2Br)o1	14.6µM	/	.	/	11.6µM	.
COC(=O)c1ccc(=O)c2nc3/c(=C/O)c(O)cc(=O)c3[nH]c12	?	.	.	.	21µM	.
Cc1ccc(C)c(NC(=O)c2cccc(Oc3ccc([N+](=O)[O-])cc3Cl)c2)c1	16µM	/	.	.	?	?
CC1CCCCN1S(=O)(=O)c1ccc(C(=O)Nc2ccccc2-c2nc3ccccc3[nH]2)cc1 (stereo unspecified)	15µM	.	.	.	21µM	.
CC1CCCC(NC(=O)CN2C(=O)NC(C)(c3cc(F)ccc3F)C2=O)C1C (stereo unspecified)	.	.	.	.	.	.
COc1ccc(C(=O)C[n+]2cc(-c3ccc(OC)cc3)n3c2CCCC3)cc1	6.5µM	.	.	?	9.2µM	.
CCN(C[C@H]1N[C@@](CC)(C(=O)OC)[C@H]2C(=O)N(C)C(=O)[C@@H]12)C(=O)Nc1ccc(C)cc1	.	.	.	.	.	.
Cc1c(Cc2ccccc2)sc(NC(=O)/C=C/c2cccc3ccccc23)c1C(N)=O	3.26µM	.	.	.	3.66µM	.
COc1cccc(CNC(=O)C2CCC(CNS(=O)(=O)c3ccc(Br)s3)CC2)c1 (stereo unspecified)	?	.	.	.	23µM	.
COc1ccc(Cl)cc1NC(=S)N(CCN1CCOCC1)C1CCN(C(C)=O)CC1	.	.	.	.	.	.
CCOC(=O)C1CC(c2ccc(Cl)cc2)=NNC1=O (stereo unspecified)	.	.	.	.	.	.
CN(C)c1ccc(N=Nc2cccc(F)c2)cc1	.	.	.	.	.	.
CCOc1ccc2nc(N3C(=O)/C(=C/c4ccc(Cl)cc4)NC3=S)sc2c1	10µM	.	.	/	?	.

Screening data from PubChem.
